Compound activity (PubChem)
Only some compounds are listed: those with a hit (about 2.2% of all), similar ones and a draw of the others.
ATXN2 expr inh – inhibitors of ATXN2 expression | HEK-293 ATXN2-luciferase reporter, luminescence, 24 h | Potency, µM (highest dose often 57 µM), actives largely listed as inhibitors | actives 0.72% (n = 360,000) | AID 1745845; also: nearly all actives have a fitted effect of over 55% in size
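ATXN2-luciferase reporter cells (luciferase flanked by upstream and downstream ATXN2 gene portions) were treated 24 h at 37 °C with compounds at up to 57 uM. SteadyGlo luminescence gave expression; GF-AFC fluorescence gave viability.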
HepG2 tox – kills HepG2 cells in TGF-b inhibitor counter-screen; actives 0.76% (n = 410,000); HepG2 CAGA-GFP viability, ATP luminescence, 18 h; Potency, µM (series often up to 46.1 µM), most hits filed as cytotoxic; AID 588856
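CellTiter-Glo luminescence gave cytotoxicity after 18 hours at 37 degrees C. The cells were HepG2 CAGA-GFP in 1% FBS DMEM, stimulated with 500 pg/mL TGF-beta after compound addition. %Activity was normalised to no-cell wells (complete cell-killing) and DMSO (no toxicity), and curves were fitted and classified.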
LDHA inh – blocks human lactate dehydrogenase A. P00338. purified LDHA, NADH/diaphorase-resazurin fluorescence; hits give low values. activity change, % (values are at about 110 or 230 µM). actives 0.15% (n = 480,000). AID 1347041; in the data active = activity change below about -30%; inconclusive = mostly about -25% to -30%
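Human LDH5 at 2 nM final in Tris HCl pH 7.4 with 0.06 mM NADH and 0.2 mM pyruvate, reacted 5 minutes at room temperature. Remaining NADH coupled via diaphorase/resazurin; resorufin fluorescence read at 0 and 20 minutes, normalized to enzyme-free and DMSO wells.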
S2 tox – reduces viability in counter-screen for ATXN expression inhibitors. actives 0.49% (n = 400,000). Potency, µM (highest dose often 56.7 µM), hits mostly cytotoxic. S2 cells (HEK-293 line with an ATXN2-luciferase reporter) viability, CellTiter-Fluor protease fluorescence, 24 h; also: nearly all actives have a fitted effect of over 40% in size
TGFb SMAD3 inh – TGF-b pathway inhibition; AID 588855; Potency, µM (titrated, usually from 46.1 µM), actives largely listed as inhibitors; actives 1.2% (n = 410,000); HepG2 CAGA-GFP TGF-b/SMAD3 reporter, GFP fluorescence, 18 h; TGF-beta stimulated, 500 pg/mL final; also: nearly all actives have a fitted effect of over 65% in size
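GFP signal (ex488/em500-530) from TGF-beta-stimulated HEPG2 CAGA-GFP cells, 500 pg/mL final, 18 h at 37 degrees C in DMEM plus 1% FBS, normalized to unstimulated and DMSO-stimulated controls.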
IDH1 R132H inh – inhibitors of human mutant IDH1 R132H | actives 0.093% (n = 390,000) | Potency, µM (titrated, usually from 76.6 µM), actives largely listed as inhibitors | O75874 | IDH1-R132H enzyme, NADPH consumption, diaphorase/resazurin fluorescence; also: nearly all actives have a fitted effect of over 65% in size
Target sequence (O75874 whole entry R132H, stated change not applied): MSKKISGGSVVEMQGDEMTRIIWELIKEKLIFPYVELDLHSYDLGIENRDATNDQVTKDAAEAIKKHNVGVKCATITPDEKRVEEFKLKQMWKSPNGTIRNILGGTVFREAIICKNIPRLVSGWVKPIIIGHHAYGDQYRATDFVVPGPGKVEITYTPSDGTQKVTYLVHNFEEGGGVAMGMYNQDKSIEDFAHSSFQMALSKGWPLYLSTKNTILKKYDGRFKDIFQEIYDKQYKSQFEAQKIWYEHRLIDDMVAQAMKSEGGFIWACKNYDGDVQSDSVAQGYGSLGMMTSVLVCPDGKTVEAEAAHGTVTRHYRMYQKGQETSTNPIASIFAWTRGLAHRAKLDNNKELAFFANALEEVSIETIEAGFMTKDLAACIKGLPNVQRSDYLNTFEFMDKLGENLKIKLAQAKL
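IDH1-R132H (0.5 ug/mL) preincubated 30 min with compound, then NADPH (0.016 mM) and alpha-KG (2 mM) added; 80 min at RT, pH 7.5. Remaining NADPH coupled via diaphorase/resazurin to fluorescence (540/590 nm); concentration-response curves normalized to no-enzyme control.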
Hits are given with their value; – = inactive; ? = inconclusive; · = not tested or not shown; ! = repeats disagree. Unless noted, calls follow the shape of the dose curve; as a rule, active = well fitted curve in the direction sought with a large enough effect; inconclusive = small, poorly fitted or top-dose-only effect, or another doubt; inactive = no such curve, though single readings can be large; an effect the other way counts as inactive or inconclusive.

SMILES	ATXN2 expr inh	HepG2 tox	LDHA inh	S2 tox	TGFb SMAD3 inh	IDH1 R132H inh
Cc1ccc2c(c1)/C(=C/c1ccc(F)cc1)C(=O)N2	·	10µM	–	?	?	–
COc1cc(C)c(S(=O)(=O)NCCCn2ccnc2)cc1C	–	–	–	?	–	–
CN(C)CCN1C(=O)c2cccc3cc([N+](=O)[O-])cc(c23)C1=O	?	–	–	?	6.31µM	–
Cc1cccc(/C=N/NC(=O)c2c(-c3ccccc3)noc2C)c1O	3.5µM	–	–	–	?	–
CC(O)(CS(=O)(=O)Cc1ccccc1)C(=O)Nc1cccc(C(F)(F)F)c1 (centres undefined)	–	–	–	–	–	–
Cc1ccc(Cl)cc1-c1ccc(C=Nc2ccc(N3CCOCC3)cc2)o1	?	–	–	–	11µM	–
COCC(=O)Nc1ncc(S(=O)(=O)c2ccc([N+](=O)[O-])cc2)s1	–	–	–	–	–	–
CN(C)C1(CNC(=O)C2CCC(=O)N(Cc3ccc(Cl)cc3)C2)CCCCC1 (centres undefined)	·	14µM	–	–	–	–
COc1cc(C2CC(c3cccs3)=NN2C(=O)CCl)ccc1OC(F)F (centres undefined)	?	6.3µM	–	·	6.3µM	–
CCOC(=O)c1ccc(N2C(=O)c3n[nH]c(-c4cccs4)c3C2c2cccc(F)c2)cc1 (centres undefined)	·	–	–	·	?	–
COc1ccccc1OCCn1c(C(C)Oc2ccccc2)nc2ccccc21 (centres undefined)	–	–	–	–	11µM	–
CCOC(=O)C1(C)CCCCCN1C(=O)/C=C/c1ccccc1 (centres undefined)	–	1µM	–	–	–	·
O=C(c1cccs1)N1CCN(c2cccc(Cl)c2)CC1	–	–	–	–	–	–
O=C(O)c1ccc(N/N=C/c2ccc(OC(=O)c3cccc(Cl)c3)cc2)cc1	5µM	–	–	–	–	–
C[C@H]1CN([C@@H](C)CO)C(=O)c2cc(Br)cnc2O[C@H]1CN(C)C(=O)c1cnccn1	–	–	–	–	–	–
COc1ccc(C(=O)NCCc2sc(-c3ccc(F)cc3)nc2C)cc1OC	–	–	–	?	?	–
c1ccc(-c2csc(NNC3=NCCCCC3)n2)cc1	–	–	–	?	?	–
Cc1cc(OC(=O)c2ccc(Cl)cc2)cc(OC(=O)c2ccc(Cl)cc2)c1	·	·	–	·	·	·
COc1ccccc1-c1nc(C#N)c(N2CCN(C(=O)c3ccc(Cl)cc3)CC2)o1	·	·	–	·	·	·
Cc1ccc2nc(C3CCCCC3)c(CC(C)(C)C)n2c1	–	–	–	22.4µM	?	·
O=C(Nc1ccc2ncccc2c1)c1ccccc1Cl	·	–	-42	–	–	–
Cc1ccn2c(=O)c(C(=O)Nc3ccc(F)c(C(F)(F)F)c3)cnc2c1	–	–	–	–	–	–
Cc1cc(C)c(S(=O)(=O)NCCc2sc3nc(-c4ccc(F)cc4)nn3c2C)c(C)c1	·	–	–	·	11.2µM	–
CCC(C)(C)c1ccc(OCCCC[n+]2ccc(C)cc2)c(C(C)(C)CC)c1	20µM	13µM	–	?	16µM	–
COc1ccc(/C=C2\SC(=S)N(CCC(=O)N3CCOCC3)C2=O)cc1	–	–	–	0.199µM	–	–
SMILES	ATXN2 expr inh	HepG2 tox	LDHA inh	S2 tox	TGFb SMAD3 inh	IDH1 R132H inh
COc1ccc(-c2nc(S(=O)(=O)c3ccc4c(c3)OCCO4)c(N(C)C)o2)cc1OC	·	·	–	·	·	·
NC(=O)C1CCN(c2ncc(Br)cn2)CC1	·	·	–	·	·	·
COc1cc(CNC2CCCC2)cc(Cl)c1OCc1ccc(F)cc1	?	–	–	?	–	–
CCCCC1CCC(C(=O)Nc2ccc(OC)c3ncccc23)CC1 (centres undefined)	·	·	-30	·	·	·
O=[N+]([O-])c1ccc(/C=N/O)s1	·	·	–	·	·	·
O=C1C=CC(=O)N1CCNc1ncc(C(F)(F)F)cc1Cl	25µM	11µM	–	·	13µM	–
FC(F)(F)c1nnc(-c2ccccc2)nc1Sc1ccccc1	?	–	–	·	?	–
O=C(/C=C/c1c(F)cccc1Cl)NCc1ccc2c(c1)OCO2	–	–	–	–	–	–
CC1=CC(C)(C)Nc2ccc(OC(=O)c3cccnc3)cc21	?	12.6µM	–	?	–	–
O=C(c1ccc(N2CCCC2)c([N+](=O)[O-])c1)N1CCN(CCO)CC1	–	7.9µM	–	–	–	–
COc1ccc(OCCN2CCC(C(=O)NC(c3ccccc3)c3ccc4ccccc4n3)CC2)cc1 (centres undefined)	–	6.3µM	–	?	?	·
CC(C)N(c1ccccc1)c1ccc(NC(=O)c2cccc(N(C)C)c2)cc1	·	·	–	·	·	·
O=C1CSC2(C(=O)N(Cc3ccccc3F)c3ccccc32)N1c1cccc(C(F)(F)F)c1 (centres undefined)	?	–	–	–	11µM	–
CCn1ncc(C2=NOC(C(=O)Nc3cnn(C45CC6CC(CC(C6)C4)C5)c3)C2)c1C (centres undefined)	28µM	–	–	?	–	–
c1ccc2c(C3=NNC(=NC4CCCCC4)SC3)c[nH]c2c1	–	–	–	–	?	–
Cc1ccc(-n2c(CNc3ccc(F)cc3)nnc2SCC(=O)N2CCCC2)cc1	–	–	–	–	–	–
COc1ccc(C(=O)Nc2ncc(C)s2)cc1S(=O)(=O)N1CCOCC1	–	–	–	–	–	–
COc1ccc(NC(=O)CCN2C(=O)c3ccccc3C2=O)c(OC)c1	–	–	–	–	–	–
Cc1ccc(NC2=C/C(=N\S(=O)(=O)c3cccs3)c3ccccc3C2=O)c(C)c1	?	4.5µM	–	8.9µM	2.5µM	–
Oc1ccc(/C=N/Nc2cc(N3CCCC3)nc(N3CCCC3)n2)cc1	–	–	–	–	–	–
CCn1c2ccccc2c2cc(NC(=O)COC(=O)Cc3cn4ccsc4n3)ccc21	28.2µM	–	–	–	?	–
CCOc1ccc(CCN2C(=S)N([C@@H](CC(C)C)CN3CCCC3CN3C(=S)NC[C@@H]3Cc3ccccc3)C[C@@H]2CC(C)C)cc1 (some centres undefined)	?	·	–	?	·	·
Cc1ccc(C)c(N2CCN(C(=O)c3cc(S(=O)(=O)N4CCC(C)CC4)cn3C)CC2)c1	–	–	–	–	?	–
CCn1c(CNC(=O)c2ccc3c(c2)OCO3)nnc1SCC(=O)c1ccc(OC)cc1	·	·	-30	·	·	·
CN(C)c1ccc(C(=O)NC2CCCc3ccccc32)cc1 (centres undefined)	–	–	–	–	–	–
Cc1ccc(NC(=O)c2cc(S(=O)(=O)NC3CCCCC3)ccc2F)cc1Cl	·	10µM	–	·	10µM	–
CC(C)n1nccc1N(CC(=O)Nc1cccc(Br)c1)S(=O)(=O)c1ccccc1	·	·	–	·	·	·
O=C(c1ccc(CSc2nc3ccncc3[nH]2)cc1)N1CCCCCC1	?	–	–	–	–	–
